The panel holds about 83,000 compounds, 20% with a hit somewhere; the sample as a whole holds those more often.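 Cell lines were cultured in 96-well plates, exposed to a single compound concentration, and assessed for percent growth 48 hours later.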 Unmarked numbers belong to inactive results. The source made the active and inactive calls. Rule for the calls: active = growth percent below 10; inactive = the rest.
What was measured:
Assay in all cases: NCI-60 one-dose screen, 48 h (100 = growth as untreated, 0 = no growth, -100 = all killed)
Details in all cases: 10 µM unless noted
SR leukemia = tested on: SR leukemia
RPMI-8226 leukemia = tested on: RPMI-8226 leukemia
OVCAR-8 ovarian = tested on: OVCAR-8 ovarian
OVCAR-5 ovarian = tested on: OVCAR-5 ovarian
OVCAR-4 ovarian = tested on: OVCAR-4 ovarian
SK-OV-3 ovarian = tested on: SK-OV-3 ovarian
IGROV1 ovarian = tested on: IGROV1 ovarian
OVCAR-3 ovarian = tested on: OVCAR-3 ovarian
HS 578T breast = tested on: HS 578T breast
NCI/ADR-RES ovarian = tested on: NCI/ADR-RES ovarian
T-47D breast = tested on: T-47D breast
BT-549 breast = tested on: BT-549 breast
MDA-MB-435 melanoma = tested on: MDA-MB-435 melanoma
MCF7 breast = tested on: MCF7 breast
HCT-116 colon = tested on: HCT-116 colon
HCC-2998 colon = tested on: HCC-2998 colon
KM12 colon = tested on: KM12 colon
SW-620 colon = tested on: SW-620 colon

Row | Compound | growth (SR leukemia) | growth (RPMI-8226 leukemia) | growth (OVCAR-8 ovarian) | growth (OVCAR-5 ovarian) | growth (OVCAR-4 ovarian) | growth (SK-OV-3 ovarian) | growth (IGROV1 ovarian) | growth (OVCAR-3 ovarian) | growth (HS 578T breast) [%] | growth (NCI/ADR-RES ovarian) | growth (T-47D breast) | growth (BT-549 breast) | growth (MDA-MB-435 melanoma) | growth (MCF7 breast) | growth (HCT-116 colon) | growth (HCC-2998 colon) | growth (KM12 colon) | growth (SW-620 colon)
1 | CCCCCCCCCCCCCC(=O)C(C)N (stereo not drawn) | -2.57% (active) | 31.9% | 89.9% | 68.7% | 14.3% | 72.5% | 53.2% | 73.6% | 70.6 | 75.8% | -30.2% (active) | 66.9% | 78.5% | 34% | 59.2% | 55.1% | 22.1% | –
2 | O=C1c2cc3c(cc2-c2c1c1cc(Cl)c(Cl)cc1c(=O)n2C[C@H](O)CO)OCO3 | -23.2% (active) | -8.53% (active) | -20.2% (active) | -23% (active) | -51.8% (active) | -54% (active) | -2.45% (active) | -54.2% (active) | 33 | -29.4% (active) | -20.2% (active) | -10.3% (active) | -24.8% (active) | -0.37% (active) | -25.4% (active) | -5.57% (active) | -21% (active) | –
3 | Nc1cccc(NC(=O)C(=O)Nc2cccc(N)c2)c1 | 115% | 88.1% | 94.8% | 94.5% | 126% | 117% | 75.7% | 101% | 89.8 | 93.1% | 105% | 127% | 102% | 100% | 80.2% | 105% | 98.7% | –
4 | COCCOC(=O)C1=C(C)NC(=S)NC1c1ccc2c(c1)OCO2 (stereo not drawn) | 95.5% | 105% | 102% | 109% | 103% | 103% | 105% | 111% | 104 | 103% | 94.8% | 109% | 104% | 89.6% | 103% | 109% | 100% | –
5 | O=C(COc1cccc(/C=C2/Oc3ccccc3C2=O)c1)Nc1nccs1 | -53.8% (active) | -53.2% (active) | 61.8% | 86.6% | 87.5% | 266% | -35% (active) | 220% | 88.6 | 83.3% | 166% | 87.9% | 103% | 54.4% | 73.9% | 105% | 4.37% (active) | –
6 | Cc1ccc(Nc2c(C(N)=O)cnc3ccc(-c4csc(N)n4)cc23)cc1 | 94.8% | 100% | 101% | 99.6% | 87% | 108% | 89.3% | 108% | 92.9 | 96.4% | 96.7% | 96.4% | 102% | 92.4% | 93.5% | 100% | 95.6% | 97%
7 | Cc1ccc2c(c1)O/C(=C\c1cccc(OCC(=O)c3ccccc3)c1)C2=O | 44.9% | 188% | 91.7% | 109% | 104% | 108% | 95.5% | 118% | 96.6 | 101% | 87.6% | 104% | 96.5% | 74.8% | 84.4% | 130% | 85.3% | 102%
8 | COc1nc2c(cc1S(=O)(=O)c1ccccc1)CCc1c-2cnn1Cc1ccccc1 | 26.2% | 32.8% | 54% | 93.6% | 35.2% | 58% | 80.5% | 64.5% | 79.9 | 48.2% | 16.3% | 62.8% | 58.9% | 15.4% | 32.5% | 60.5% | 27.7% | 74.1%
9 | O=C(CN1CCN(c2cc3c(cc2F)c(=O)c(C(=O)O)cn3C2CC2)CC1)Nc1cc(=O)[nH]c(=O)[nH]1 | 102% | 108% | 101% | 96.4% | 113% | 110% | 96.4% | 113% | 95.6 | 102% | 103% | 83.3% | 102% | 101% | 91.2% | 98.1% | 108% | 95.4%
10 | CC(=O)O[C@H]1CC[C@]2(C)[C@H]3CC[C@@H]4[C@H]5[C@H](C(C)C)CC[C@]5(C(=O)OCC(CO)(CO)N=C(N)N)CC[C@@]4(C)[C@]3(C)CC[C@H]2C1(C)C | -13.6% (active) | 4.55% (active) | -31.9% (active) | 99.1% | 87.9% | 91.2% | 24.3% | 18.9% | 93.7 | 76.8% | 44.6% | 108% | 22.6% | 4.01% (active) | -76.1% (active) | -60.9% (active) | 17.4% | –
11 | COc1ccc(S(=O)(=O)NCCNc2nccc(-c3c(-c4cccc([N+](=O)[O-])c4)nc4sccn34)n2)cc1 | 78.4% | 74% | 83.7% | 126% | 63.1% | 102% | 67.3% | 88.3% | 91.1 | 82% | 44.4% | 72.1% | 77.9% | 61.3% | 90% | 128% | 44.8% | 128%
12 | Cc1sc2nc3[nH]/c(=C\c4ccc(Cl)cc4)c(=O)n3c(=O)c2c1C | 86.6% | 97.1% | 103% | 81.7% | 105% | 105% | 107% | 107% | 111 | 107% | 103% | 105% | 98% | 100% | 102% | 107% | 108% | 102%
13 | Oc1ccc2c(=S)cc(-c3ccc(Br)cc3)oc2c1O | 1.21% (active) | -8.44% (active) | -6.62% (active) | 67.9% | -1.04% (active) | 62.3% | 19% | -21.7% (active) | 84 | -8.87% (active) | 2.92% (active) | 44.6% | 23.3% | -31.9% (active) | -22% (active) | 73.8% | 12.9% | 5.25% (active)
14 | OCC1C2C=CC(C2)C1CO (stereo not drawn) | 78.7% | 97% | 98.6% | 101% | 94% | 175% | 101% | 107% | 104 | 104% | 153% | 98.7% | 109% | 111% | 96.7% | 125% | 106% | –
15 | C=C(C[n+]1ccccc1)[C@@H]1CC[C@]2(C(=O)OC)CC[C@]3(C)[C@H](CC[C@@H]4[C@@]5(C)CC[C@H](O)C(C)(C)[C@@H]5CC[C@]43C)[C@@H]12 | 108% | 91.1% | 102% | 102% | 99.7% | 95% | 98% | 108% | 101 | 103% | 82.5% | 99% | 91.8% | 97.7% | 97% | 104% | 103% | 91.6%
16 | NC1=CSC2=N/C(=C\c3ccc(Cl)cc3)C(=O)N12 | -2.29% (active) | 39.9% | 72.3% | 105% | 84.1% | 89.3% | 79.2% | 71.6% | 101 | 76.1% | 79% | 75.3% | 68% | 67.2% | 66.1% | 90.2% | 89.2% | 71.3%
17 | Cc1ccn2c(-c3csc(Nc4cccc(O)c4)n3)c(C)nc2c1 | -24.8% (active) | -4.74% (active) | 40.1% | 38.5% | 36.7% | -25.2% (active) | 14.1% | -14% (active) | 19.2 | 14.4% | 34% | 25% | -34.6% (active) | 6.08% (active) | 27.6% | – | 29.9% | 33.4%

Reference: PubChem BioAssay (NCI)
